Experimental data from PubChem BioAssay (EPA / NIEHS).
Inconclusive results are not listed. Calls of active or inactive are those of the source. The calls were made as follows, unless noted: active = hit-call score of the fitted dose curve at least 0.9, where 1 is the maximum; inconclusive = response in the unintended direction; inactive = score below 0.9.

Tests used:
[1] = CCTE_Shafer_MEA_acute_per_network_burst_spike_number_std: CCTE's Neural Acute Assay for Standard Deviation of Number of Spikes in a Network Burst, Shafer Lab (AID 2284020; active = hit-call score of the fitted dose curve at least 0.9, where 1 is the maximum; inactive = score below 0.9;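 also: fitted for decrease in spike-number SD versus DMSO so actives lower it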)
In short: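 Rat cortical cultures, DIV 13/15, 37 C; 20-min stabilisation, 40-min baseline, compound 0.03-40 uM, 40-min re-record. Spikes detected at 8x rms noise (300-5000 Hz band-pass). Readout: % change from baseline in per-burst spike-number SD.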

[2] = CCTE_Shafer_MEA_acute_per_network_burst_electrodes_number_mean: CCTE's Neural Acute Assay for Mean Number of Electrodes in a Network Burst, Shafer Lab (AID 2284021; active = hit-call score of the fitted dose curve at least 0.9, where 1 is the maximum; inactive = score below 0.9;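 also: curves fitted for decreases only so hits reduce electrodes per burst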)
In short: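 Cultures of rat cortex neurons were exposed on DIV 13 or 15 to compounds at 0.03-40 uM in at least three wells each. Activity over 40 min before and 40 min after exposure at 37 C gave the percent change in electrodes per network burst.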

[3] = CCTE_Shafer_MEA_acute_network_burst_percentage: CCTE's Neural Acute Assay for Percentage of Network Bursts, Shafer Lab (AID 2284022; active = hit-call score of the fitted dose curve at least 0.9, where 1 is the maximum; inactive = score below 0.9;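 also: curves fitted for loss so actives lower network burst percentage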)
In short: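 Cortical neurons from rat were grown over microelectrode arrays and used on day 13 or 15 in vitro. Wells with at least 10 active electrodes received test chemical at 0.03-40 uM. Activity during 40 min of exposure was compared with the preceding 40-min baseline.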

[4] = CCTE_Shafer_MEA_acute_cross_correlation_area: CCTE's Neural Acute Assay for Area of Cross Correlation, Shafer Lab (AID 2284024; active = hit-call score of the fitted dose curve at least 0.9, where 1 is the maximum; inactive = score below 0.9;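 also: area under pooled inter-electrode spike cross-correlation near zero lag as percent change from own baseline; curves fitted for loss of cross-correlation area so actives lower synchrony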)
In short: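 Acute exposure of mature rat cortical networks (day 13 or 15 post-plating) to 0.03-40 uM compound. Spontaneous spiking on MEA, 40 min pre- and post-dose at 37 C.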

[5] = CCTE_Shafer_MEA_acute_cross_correlation_HWHM: CCTE's Neural Acute Assay for Cross Correlation at Half Width at Half Maximum, Shafer Lab (AID 2284026; active = hit-call score of the fitted dose curve at least 0.9, where 1 is the maximum; inactive = score below 0.9;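 also: percent change per well from pre-dose baseline in spike cross-correlogram half width; hits are a decrease in cross-correlogram half width relative to DMSO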)
In short: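 Primary cortex (rat), MEA, DIV 13/15; compound 0.03-40 uM; 40 min pre + 40 min post at 37 C; spike threshold 8x rms; wells need ≥10 active electrodes; endpoint = % change in cross-correlogram HWHM vs baseline, DMSO negative control.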

[6] = CCTE_Shafer_MEA_acute_synchrony_index: CCTE's Neural Acute Assay for Synchrony, Shafer Lab (AID 2284027; active = hit-call score of the fitted dose curve at least 0.9, where 1 is the maximum; inactive = score below 0.9;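 also: network synchrony index of spontaneous spiking in primary rat cortical neurons on MEAs; fitted for loss of signal so actives lower synchrony relative to DMSO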)
In short: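 The synchrony index is taken as percent change per well between a 40 min baseline and a 40 min recording with compound (0.03–40 uM), at 37C. Rat cortical cultures on multiwell MEAs at DIV 13 or 15, spike threshold 8× rms noise.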

[7] = biological target: Estrogen receptor (Homo sapiens) (UniProt P03372); experiment: CCTE_Deisenroth_AIME_384WELL_LUC_Active: CCTE's 384-well Estrogen Receptor Transactivation Assay with AIME metabolic competence (ERTA luciferase; metabolism positive), Deisenroth Lab (AID 2284030)
In short: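 In this metabolism-positive format, a 2-hour exposure to alginate-immobilized rat S9 precedes a 24 hour luciferase transactivation readout in VM7Luc4E2 cells. Dosing spans 10 concentrations from 0.002 to 200 uM.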

[8] = CCTE_Deisenroth_AIME_384WELL_CTox_Active: Cytotoxicity Assessment (CTOX) in CCTE's 384-well Estrogen Receptor Transactivation Assay with AIME metabolic competence (metabolism positive), Deisenroth Lab (AID 2284037);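 also: chemicals first conditioned 2 h by alginate-bound induced rat liver S9 before cells; activity means signal loss indicating cell death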
In short: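 Chemicals pre-incubated 2 hours with alginate-immobilised phenobarbital/beta-naphthoflavone-induced male Sprague Dawley rat liver S9, then conditioned medium applied 24 hour to VM7Luc4E2 cells. Viability by fluorogenic protease substrate; 10-point series 0.002 - 200 uM.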

[9] = CCTE_Deisenroth_AIME_384WELL_CTox_Inactive: Cytotoxicity Assessment (CTOX) in CCTE's 384-well Estrogen Receptor Transactivation Assay without AIME metabolic competence (metabolism negative), Deisenroth Lab (AID 2284039);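 also: cell viability via live-cell protease substrate cleaved to fluorescent probe; cells exposed 24 h to medium preincubated 2 h with alginate-water beads without S9; loss of fluorescence signal means loss of viability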
In short: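 Fluorescence from a live-cell protease substrate, read after 24 h in VM7Luc4E2 cells, indicated viability. Test medium came from a 2 h AIME step without hepatic S9 (alginate-water microspheres); concentrations spanned 0.002 - 200 uM, single technical replicate per run.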

[10] = biological target: Estrogen receptor (Homo sapiens) (UniProt P03372); experiment: CCTE_Deisenroth_AIME_384WELL_LUC_Inactive: CCTE's 384-well Estrogen Receptor Transactivation Assay without AIME metabolic competence (ERTA luciferase; metabolism negative), Deisenroth Lab (AID 2284038);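 also: hits raise estrogen receptor luciferase signal so potencies reflect agonists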
In short: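 VM7Luc4E2 ER transactivation, luciferase bioluminescence after 24 h, using medium pre-incubated 2 h with S9-free alginate microspheres. Concentrations 0.002–200 uM; gain of signal fitted relative to 17beta-estradiol.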

[11] = CCTE_Deisenroth_AIME_96WELL_CTox_Active: Cytotoxicity Assessment (CTOX) in CCTE's 96-well Estrogen Receptor Transactivation Assay with AIME metabolic competence (metabolism positive), Deisenroth Lab (AID 2284028)
In short: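 Cytotoxicity in VM7Luc4E2 breast cells after 24 h exposure to medium from a 2 h metabolic pre-incubation with induced rat hepatic S9 in alginate microspheres; fluorescent live-cell protease readout, 10-point series 0.002–200 uM, n=4.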

[12] = CCTE_Shafer_MEA_dev_firing_rate_mean: CCTE's Neural Network Formation Assay for Mean Firing Rate, Shafer Lab (AID 2284031; active = hit-call score of the fitted dose curve at least 0.9, where 1 is the maximum; inactive = score below 0.9)
In short: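 Spike frequency (spikes/recording length, averaged over active electrodes) was recorded on days 5, 7, 9 and 12 and collapsed to AUC; rat cortical cultures received compound continuously over 12 days of network development.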

[13] = CCTE_Shafer_MEA_dev_per_burst_spike_percent: CCTE's Neural Network Formation Assay for Percent of Spikes in a Burst, Shafer Lab (AID 2284032; active = hit-call score of the fitted dose curve at least 0.9, where 1 is the maximum; inactive = score below 0.9)
In short: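 Value is trapezoidal AUC over recordings on days 5, 7, 9 and 12 of the well-mean fraction of spikes falling in single-electrode bursts; rat cortical cultures exposed continuously from plating, treatment renewed DIV 5 and 9, fitted downward against DMSO.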

[14] = CCTE_Shafer_MEA_dev_active_electrodes_number: CCTE's Neural Network Formation Assay for Number of Active Electrodes, Shafer Lab (AID 2284040);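 as to AC50: potency for loss of active electrodes versus DMSO so lower counts are hits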
In short: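 Counts electrodes per well firing at least 5 spikes/min, recorded on days 5, 7, 9 and 12 in rat cortical cultures dosed continuously from plating (treatment refreshed DIV 5, 9). Value is the area under the curve over recordings, fitted downward relative to DMSO.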

[15] = CCTE_Shafer_MEA_dev_burst_rate: CCTE's Neural Network Formation Assay for Burst Rate, Shafer Lab (AID 2284042; active = hit-call score of the fitted dose curve at least 0.9, where 1 is the maximum; inactive = score below 0.9)
In short: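 Developmental network assay measuring how 12-day exposure of rat cortical neuron cultures alters bursting on extracellular MEA recordings. Values are AUC of well-mean burst rate across four recording days, relative to DMSO vehicle.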

[16] = CCTE_Shafer_MEA_dev_bursting_electrodes_number: CCTE's Neural Network Formation Assay for Number of Bursting Electrodes, Shafer Lab (AID 2284043);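 as to AC50: potency is for loss of bursting electrodes relative to DMSO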
In short: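 Rat cortical primary neurons, 48-well MEA, 16 electrodes/well; dosing DIV 0–12, re-dosed with full media change DIV 5, 9. Recordings DIV 5/7/9/12, AxIS adaptive spike detector; bursting electrode = ≥1 burst/2 min. AUC across days; loss of signal vs DMSO.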

[17] = CCTE_Shafer_MEA_dev_per_burst_interspike_interval: CCTE's Neural Network Formation Assay for Burst Interspike Interval, Shafer Lab (AID 2284044; active = hit-call score of the fitted dose curve at least 0.9, where 1 is the maximum; inactive = score below 0.9)
In short: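 Developmental network-formation MEA in primary rat cortical cultures with exposure spanning days 0–12. Within-burst ISI is averaged per well and integrated across recording days by area under the curve, with DMSO as negative control baseline.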

Measured: AC50

Chain of Estrogen receptor (Homo sapiens) (P03372 whole entry, looked up): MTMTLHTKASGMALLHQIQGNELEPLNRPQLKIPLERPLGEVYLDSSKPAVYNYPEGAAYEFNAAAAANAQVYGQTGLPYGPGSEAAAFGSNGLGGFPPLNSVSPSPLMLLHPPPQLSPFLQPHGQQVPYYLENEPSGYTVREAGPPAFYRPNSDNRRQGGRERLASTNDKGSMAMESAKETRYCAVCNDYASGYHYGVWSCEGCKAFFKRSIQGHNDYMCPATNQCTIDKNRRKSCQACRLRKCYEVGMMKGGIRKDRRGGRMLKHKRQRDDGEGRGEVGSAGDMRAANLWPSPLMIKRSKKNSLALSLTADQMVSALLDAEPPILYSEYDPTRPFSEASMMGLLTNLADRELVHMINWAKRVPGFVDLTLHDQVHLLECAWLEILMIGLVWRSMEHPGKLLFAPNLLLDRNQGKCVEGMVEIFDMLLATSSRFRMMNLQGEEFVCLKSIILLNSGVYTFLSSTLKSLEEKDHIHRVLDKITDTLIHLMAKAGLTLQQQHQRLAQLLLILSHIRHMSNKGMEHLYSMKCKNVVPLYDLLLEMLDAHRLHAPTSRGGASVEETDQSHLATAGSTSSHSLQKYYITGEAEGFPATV

CC1=C(C)S(=O)(=O)CCS1(=O)=O
inactive: [1] | [2] | [3] | [4] | [5] | [6] | [7]
active: [8] 172 µM | [9] 100 µM

CN(C)C(=O)NC1(c2ccccc2)CCN(CCC[C@]2(c3ccc(Cl)c(Cl)c3)CCCN(C(=O)c3ccccc3)C2)CC1
active: [1] 7.62 µM | [2] 2.99 µM | [3] 7.5 µM | [4] 0.00118 µM | [5] 8.86 µM | [6] 6.12 µM

COc1ccc(OC(F)(F)F)cc1CN[C@H]1CCCN[C@H]1c1ccccc1
inactive: [2] | [4] | [6]
active: [1] 2.75 µM | [3] 3.09 µM | [5] 3.09 µM

Nc1nc(=S)c2[nH]cnc2[nH]1
active: [5] 32.2 µM | [6] 3.98 µM
inactive: [1] | [2] | [3] | [4] | [8] | [9]

CC(C)COC(=O)CCCCC(=O)OCC(C)C
inactive: [1] | [2] | [3] | [4] | [5] | [6]

CCCC(=O)O
inactive: [1] | [2] | [3] | [4] | [5] | [6]

NC(=Nc1ccccc1)Nc1ccccc1
active: [5] 20 µM
inactive: [1] | [2] | [3] | [4] | [6]

c1ccc2occc2c1
not listed: [11] | [12] | [13] | [14] | [15] | [16] | [17]
inactive: all other assays above

Cc1c(C)c2c(c(C)c1O)CCC(C)(COc1ccc(CC3SC(=O)NC3=O)cc1)O2 (stereo not drawn)
inactive: [2] | [3] | [4]
active: [1] 0.517 µM | [5] 29.7 µM | [6] 35.5 µM

S=c1[nH]c2ccccc2s1
inactive: [11]

Oc1ccccc1O
active: [8] 100 µM | [9] 51.8 µM

CC(=O)OCC(COC(C)=O)OC(C)=O
inactive: [8]

C/C=C/C=C/C(=O)O
inactive: [8] | [9]

O=C(O)c1cccnc1
inactive: [9]

NC1CCCCC1
inactive: [7] | [10]

CCCCC(CC)CO (stereo not drawn)
inactive: [8] | [9]

CC1(C)C(=O)NC(=O)N1CO
inactive: [7] | [8] | [10] | [9]

CCCCCCCCCCCCCCCCO
inactive: [7] | [8] | [10]

O=C1O[C@H]([C@H](O)CO)C(O)=C1O
inactive: [9]

O=C1NC(=O)C(c2ccccc2)(c2ccccc2)N1
inactive: [12] | [13] | [14] | [15] | [16] | [17]

CCCCCCCC(=O)OC
inactive: [7] | [8] | [10] | [9]

CC(=O)O
inactive: [8] | [9]

O=[Si]=O
inactive: [7] | [8] | [10] | [9]

CN(C)CCCN(C)CCCN(C)C
inactive: [7] | [8] | [10] | [9]

COC(=O)CCC(=O)OC
inactive: [7] | [10]

O=C1CCCCC1
inactive: [7] | [8] | [10] | [9]

O=C(O)CC(O)(CC(=O)O)C(=O)O
inactive: [7] | [8] | [10]

OCC(O)CO
inactive: [12] | [13] | [14] | [15] | [16] | [17]

O=C(O)c1[nH]n(-c2ccc(S(=O)(=O)O)cc2)c(=O)c1N=Nc1ccc(S(=O)(=O)O)cc1
inactive: [7] | [10]
active: [8] 100 µM | [9] 100 µM

Cc1occc(=O)c1O
inactive: [9]

CCOCCOCCO
inactive: [8] | [9]

NC=O
inactive: [8] | [9]

CCCCCCC(C=O)=Cc1ccccc1
inactive: [9]

CC(C)c1cccc(C(C)C)c1
inactive: [7] | [8] | [10] | [9]

CCCCCCC(CCCCCCCCCCC(=O)OCC(COC(C)=O)OC(C)=O)OC(C)=O (stereo not drawn)
inactive: [7] | [10] | [9]

COC(=O)CCCC(=O)OC
inactive: [8]

CC(C)OC(=O)C(C)(C)Oc1ccc(C(=O)c2ccc(Cl)cc2)cc1
inactive: [7] | [8] | [10] | [9]

CC(C)(O)c1ccc(CNC(=O)c2cccnc2Oc2ccc(F)cc2)cc1
inactive: [8]

CC(=O)CC(c1ccccc1)c1c(O)c2ccccc2oc1=O (stereo not drawn)
active: [14] 2.98 µM | [16] 2.98 µM
inactive: [12] | [13] | [8] | [9] | [15] | [17]
